Values joined by “and” are separate entries in the source; they are usually repeats but may differ in a detail not shown here. Equal values may be shown once. Results filed as inconclusive are left out. Where a call stands in place of a potency, no number is given. Active and inactive are the calls of the source. Calls come from the whole dose curve; as a rule, active = well fitted inhibition curve with a large enough effect; inconclusive = small, poorly fitted or top-dose-only effect; inactive = flat fitted curve, though single readings scatter.
Test system: Zika virus NS2B-NS3 protease (linked construct)
Assay: Confirmatory screen NINDS AMC qHTS for Zika virus inhibitors (AID 1347152);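 for activity change, negative = inhibition: AMC fluorescence gain from cleaved Bz-Nle-KRR-AMC substrate over 15 min; top concentration of the series differs between compounds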
Conditions: Purified linked NS2B-NS3, AMC substrate fluorescence; series mostly up to 56.6 µM
In short: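 In this dose-response qHTS, AMC release from 10 microM Bz-Nle-KRR-AMC by 1 nM linked protease is measured over 15 minutes (about 20% conversion) at pH 8.0. Percent inhibition is fitted to a 4-parameter Hill curve.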
Note: nearly all actives have a fitted effect of over 70% in size.
Potency is the fitted concentration of half-maximal effect.

SMILES | Potency
c1cc(N[C@@H]2CCNC2)nc(-c2cnc3ccc(-c4cn[nH]c4)cn23)c1 | 24.1 µM (active)
CC(C)c1cc(C(C)C)c(CC(=O)NS(=O)(=O)Oc2c(C(C)C)cccc2C(C)C)c(C(C)C)c1 | 7.84 µM (active)
CCCCCCCCc1ccc(CCC(N)(CO)CO)cc1 | inactive
C[C@H]1COc2c(N3CCN(C)CC3)c(F)cc3c(=O)c(C(=O)O)cn1c23 | 24.1 µM (active)
C[C@@H](NCc1cc2ccccc2[nH]1)c1cccc2ccccc12 | inactive

Test system: Zika virus NS2B-NS3 protease (unlinked complex)
Assay: Confirmatory screen GU AMC qHTS for Zika virus inhibitors (AID 1347153);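 for potency: enzyme at 25 nM with substrate at 10 µM below its Km of 18.3 µM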
Conditions: Recombinant NS2B-NS3 protease, AMC substrate fluorescence; series mostly up to 57.1 µM
In short: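 Noncovalent NS2B hydrophilic domain/NS3 protease complex (25 nM) in 10 mM Tris-HCl pH 8.0, 0.01% Tween 20 was preincubated 15 min at room temperature with compounds. Then 10 µM AMC substrate (Km 18.3 µM) was added; fluorescence was read over 15 min and fitted to a 4-parameter Hill equation.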

SMILES | Potency
Cc1ccc(-n2[nH]c(C)c(N=Nc3cccc(-c4cccc(C(=O)O)c4)c3O)c2=O)cc1C | 15.2 µM (active)
CC(C)c1cc(C(C)C)c(CC(=O)NS(=O)(=O)Oc2c(C(C)C)cccc2C(C)C)c(C(C)C)c1 | 11.1 µM (active)
CCCCCCCCc1ccc(CCC(N)(CO)CO)cc1 | inactive
C[C@@H](NCc1cc2ccccc2[nH]1)c1cccc2ccccc12 | inactive

Test system: Zika virus NS2B-NS3 protease
Assay: Primary screen GU AMC qHTS for Zika virus inhibitors (AID 1347154)
Conditions: Zika NS2B-NS3 unlinked protease, AMC fluorogenic substrate; series mostly up to 54.1 µM
In short: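 Unlinked Zika NS2B hydrophilic domain–NS3 protease complex at 25 nM in 10 mM Tris-HCl pH 8.0, 0.01% Tween 20, with an AMC peptide substrate. Fluorescence change (340/450 nm) over 15 min at room temperature, normalized to controls, fitted to 4-parameter Hill.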

SMILES | Potency | activity change, negative = inhibition
Cc1ccc2nc(NCCN)c3ncc(C)n3c2c1 | inactive | 
c1cc(N[C@@H]2CCNC2)nc(-c2cnc3ccc(-c4cn[nH]c4)cn23)c1 | 19.2 µM (active) | 
CN1C(C(=O)Nc2ccccn2)=C(O)c2sc(Cl)cc2S1(=O)=O | inactive | 
O=C(c1ccc(F)cc1)N1CCC[C@H](c2nc(-c3ccc(F)cc3)no2)C1 | inactive | 
CC[C@H](CC[C@@H](C)[C@H]1CC[C@H]2[C@@H]3CC=C4C[C@@H](O)CC[C@]4(C)[C@@H]3CC[C@]12C)C(C)C | inactive | 
N#CC(=C(N)Sc1ccc(N)cc1)c1ccccc1C(F)(F)F | inactive | 
COc1ccc(Nc2nccc(NCCO)n2)cc1 | inactive | 
NC(=NCCCCCCN=C(N)N=C(N)Nc1ccc(Cl)cc1)N=C(N)Nc1ccc(Cl)cc1 | inactive | 
C=C[C@@H]1CN2CCC1C[C@H]2[C@H](O)c1ccnc2ccc(OC)cc12 (stereo not given in full) | inactive | 
Cc1ccc(-n2[nH]c(C)c(N=Nc3cccc(-c4cccc(C(=O)O)c4)c3O)c2=O)cc1C | 19.2 µM (active) | 
Nc1ccn(C[C@@H](CO)OCP(=O)(O)O)c(=O)n1 | inactive | 
Cc1onc(-c2ccccc2)c1C(=O)N[C@@H]1C(=O)N2[C@@H](C(=O)O)C(C)(C)S[C@@H]12 | inactive | 
CCN(C(=O)c1c(O)c2c(Cl)cccc2n(C)c1=O)c1ccccc1 | inactive | 
COC1=C(OC)C(=O)C(CC=C(C)CCC=C(C)CCC=C(C)CCC=C(C)CCC=C(C)CCC=C(C)CCC=C(C)CCC=C(C)CCC=C(C)CCC=C(C)C)=C(C)C1=O | inactive | 
O=C1c2cccc(O)c2C(=O)c2c(O)cc(CO)cc21 | inactive | 
CC(C)c1cnn2c(NCc3ccccc3)cc(NCCCCCCN)nc12 | inactive | 
CC(C)[C@H](CO)Nc1nc(Nc2cccc(Cl)c2)c2ncn(C(C)C)c2n1 | inactive | 
OC[C@H]1OC(O)C[C@@H](O)[C@H]1O (stereo not given in full) | inactive | 

SMILES | Potency | activity change, negative = inhibition
CN[C@H](CC(C)C)C(=O)N[C@H]1C(=O)N[C@@H](CC(N)=O)C(=O)N[C@@H]2C(=O)N[C@H]3C(=O)N[C@H](C(=O)N[C@H](C(=O)O)c4cc(O)cc(O)c4-c4cc3ccc4O)[C@H](O)c3ccc(c(Cl)c3)Oc3cc2cc(c3O[C@@H]2O[C@H](CO)[C@@H](O)[C@H](O)[C@@H]2O[C@H]2C[C@](C)(N)[C@H](O)[C@H](C)O2)Oc2ccc(cc2Cl)[C@H]1O | inactive | 
Cc1ccc(O)c(C(CCN(C(C)C)C(C)C)c2ccccc2)c1 (stereo not given) | inactive | 
NC1=N[C@H]2[C@H](CS[C@H]2CCCCC(=O)O)N1 | inactive | 
Oc1cc2c(cc1O)C1c3ccc(O)c(O)c3OCC1(O)C2 (stereo not given) | 24.1 µM (active) | 
NC(=O)N1CCC(CC(=O)N2CCC([C@H]3c4ncc(Br)cc4CCc4cc(Cl)cc(Br)c43)CC2)CC1 | inactive | 
C[C@H]1COc2c(N3CCN(C)CC3)c(F)cc3c(=O)c(C(=O)O)cn1c23 | 27.1 µM (active) and 10.6 µM (active) | 
C=C1C[C@@]2(O)O[C@@]3(C[C@H]2C(C)C)[C@H](C)CC[C@H]13 | inactive | 
CC(=O)OC[C@@H]1O[C@@H](n2ccc(=O)[nH]c2=O)[C@H](OC(C)=O)[C@H]1OC(C)=O | inactive | 
C[C@]12C=CC(=O)N[C@@H]1CC[C@H]1[C@H]3CC[C@@H](C(=O)Nc4cc(C(F)(F)F)ccc4C(F)(F)F)[C@@]3(C)CC[C@@H]12 | inactive | 
CC(=O)OCC(=O)[C@@]1(O)CC[C@H]2[C@@H]3CCC4=CC(=O)CC[C@]4(C)[C@@H]3C(=O)C[C@@]21C | inactive | 
CC(C)(O)[C@H]1CC[C@@](C)([C@H]2[C@@H](O)C[C@@]3(C)[C@@H]4C[C@H](O[C@@H]5O[C@H](CO)[C@@H](O)[C@H](O)[C@@H]5O)[C@H]5C(C)(C)[C@@H](O[C@@H]6OC[C@@H](O)[C@H](O)[C@@H]6O)CC[C@@]56C[C@@]46CC[C@]23C)O1 | inactive | 
N#Cc1ccc(COC[C@H]2O[C@@H](n3c(NCc4ccc(Cl)c(Cl)c4)nc4c(N)ncnc43)[C@@H](O)[C@@H]2O)cc1 | inactive | 
CN(C)c1ccc2cc(C(=O)N[C@@H](CCCN=C(N)CCl)C(=O)NCc3ccccc3)ccc2c1 | inactive | 
C=CC(=O)Nc1cc(NC(=O)c2ccc(C)c(NC(=O)c3ccno3)c2)cc(C(F)(F)F)c1 | inactive | 
CCN1CCN(C(=O)N[C@H](C(=O)N[C@@H]2C(=O)N3C(C(=O)O)=C(CSc4nnnn4C)CS[C@@H]23)c2ccc(O)cc2)C(=O)C1=O | inactive | 
Cc1noc(-c2ccc(CSCCC(=O)O)cc2)c1NC(=O)OC(C)c1ccccc1Cl (stereo not given) | inactive | 
CC(=O)N[C@H]1[C@@H]([C@H](O)[C@H](O)CO)OC(C(=O)O)=C[C@@H]1N=C(N)N | inactive | 
CC(C)(C)[C@H](NC(=O)c1ccc(N)c(Cl)c1)C(=O)N1CCC[C@@H]1C(=O)N[C@H](C#N)CC(=O)O |  | 6.17% [at 6.83 µM] (inactive)
